From PubChem BioAssay (EPA / NIEHS) come the findings set out here.

In experiment [1] the target is Peroxisome proliferator-activated receptor gamma (Homo sapiens) (UniProt P37231). As to the kind of experiment: ATG_hPPARg_XSP1: Attagene TRANS-FACTORIAL Multi-Species (XSP1) HepG2 Assay for human Peroxisome Proliferator-activated Receptor gamma (PPARg) (AID 2283800). The gist of the method: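 HepG2 cells transiently transfected with GAL4-UAS reporter units carrying chimeric NR-Gal4 proteins; 3 nM 6-alpha-fluorotestosterone present. After 24 h dosing, reporter mRNA quantified by RT-PCR and capillary electrophoresis; gain of signal relative to DMSO.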

Experiment [2] has as its system zebrafish Peroxisome Proliferator-activated Receptor gamma (PPARg), gene 557037. As to the kind of experiment: ATG_zfPPARg_XSP1: Attagene TRANS-FACTORIAL Multi-Species (XSP1) HepG2 Assay for zebrafish Peroxisome Proliferator-activated Receptor gamma (PPARg) (AID 2283801). The gist of the method:
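HepG2 cells transiently transfected with GAL4-UAS reporter units including a zebrafish PPARg–GAL4 chimera, dosed 24 h with 3 nM 6-alpha-fluorotestosterone present. Reporter mRNA quantified by RT-PCR, FAM labelling, HpaI digestion and capillary electrophoresis; induction versus DMSO.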

Experiment [3] has as its target mouse Peroxisome Proliferator-activated Receptor gamma (PPARg), Pparg (gene 19016) (UniProt P37238). As to the kind of experiment: ATG_mPPARg_XSP1: Attagene TRANS-FACTORIAL Multi-Species (XSP1) HepG2 Assay for mouse Peroxisome Proliferator-activated Receptor gamma (PPARg) (AID 2283802). The procedure, abridged:
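HepG2 cells transiently transfected with GAL4-UAS reporter units driven by mouse PPARg–GAL4 chimera; 3 nM 6-alpha-fluorotestosterone present. After 24 h dosing, reporter mRNA quantified by RT-PCR, fluorescent labelling and capillary electrophoresis; gain of signal versus DMSO.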

The target in experiment [4] is Nuclear receptor subfamily 1 group I member 2 (Mus musculus) (UniProt O54915). The experiment is described as follows: ATG_mPXR_XSP1: Attagene TRANS-FACTORIAL Multi-Species (XSP1) HepG2 Assay for mouse Pregnane X Receptor (PXR) (AID 2283803). The gist of the method:
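Transiently transfected HepG2 cells expressing a receptor-Gal4 chimera drive a GAL4-UAS reporter; 3 nM 6-alpha-fluorotestosterone included. Reporter mRNA read 24 h post-dose by RT-PCR and capillary electrophoresis; gain of signal relative to DMSO.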

Experiment [5] has as its target frog Thyroid hormone Receptor alpha (TRa), thra-a (gene 397942) (UniProt P15204). The experiment is described as follows: ATG_frTRa_XSP1: Attagene TRANS-FACTORIAL Multi-Species (XSP1) HepG2 Assay for frog Thyroid hormone Receptor alpha (TRa) (AID 2283804). The gist of the method: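 HepG2 cells transiently transfected with frog TRa-GAL4 chimeric reporter units, dosed 24 hr with 3 nM 6-alpha-fluorotestosterone present; reporter mRNA quantified by RT-PCR, fluorescent labelling and capillary electrophoresis, gain of signal versus DMSO.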

Experiment [6] addresses human Thyroid hormone Receptor alpha (TRa), THRA (gene 7067) (UniProt P10827). The experiment is described as follows: ATG_hTRa_XSP1: Attagene TRANS-FACTORIAL Multi-Species (XSP1) HepG2 Assay for human Thyroid hormone Receptor alpha (TRa) (AID 2283805). The procedure, abridged: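 HepG2 cells transiently transfected with GAL4-UAS reporter units expressing chimeric NR-Gal4 proteins, dosed 24 hours with 3 nM 6-alpha-fluorotestosterone present. Reporter mRNA measured by RT-PCR and capillary electrophoresis; gain of signal fitted versus DMSO.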

Experiment [7] concerns turtle Thyroid Hormone Receptor, alpha (TRa), gene 101949057. The experiment is described as follows: ATG_trTRa_XSP1: Attagene TRANS-FACTORIAL Multi-Species (XSP1) HepG2 Assay for turtle Thyroid Hormone Receptor, alpha (TRa) (AID 2283806). The procedure, abridged: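 HepG2 cells transiently transfected with GAL4-UAS reporter units and chimeric receptor-Gal4 constructs, with 3 nM 6-alpha-fluorotestosterone present. Reporter mRNA was quantified 24 h after dosing by RT-PCR, 6-FAM labelling and capillary electrophoresis; gain of signal versus DMSO.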

Experiment [8] has as its target human Thyroid hormone Receptor beta (TRb), THRB (gene 7068) (UniProt P10828). As to the kind of experiment: ATG_hTRb_XSP1: Attagene TRANS-FACTORIAL Multi-Species (XSP1) HepG2 Assay for human Thyroid hormone Receptor beta (TRb) (AID 2283808). The procedure, abridged:
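HepG2 cells transiently transfected with reporter units driving GAL4-UAS reporters for chimeric NR-Gal4 proteins; 24 h chemical exposure with 3 nM 6-alpha-fluorotestosterone present. Reporter mRNA quantified by RT-PCR and capillary electrophoresis, gain of signal versus DMSO.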

Experiment [9] deals with zebrafish Thyroid Hormone Receptor beta (TRb), thrb (gene 30607) (UniProt Q9PVE4). The experiment is described as follows: ATG_zfTRb_XSP1: Attagene TRANS-FACTORIAL Multi-Species (XSP1) HepG2 Assay for zebrafish Thyroid Hormone Receptor beta (TRb) (AID 2283809). The procedure, abridged:
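HepG2 cells transiently transfected with multiplexed GAL4-UAS reporter units expressing chimeric zebrafish TRb–Gal4. Dosed 24 h with 3 nM 6-alpha-fluorotestosterone present; reporter mRNA measured by RT-PCR, HpaI digestion and capillary electrophoresis; gain of signal versus DMSO.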

Experiment [10] in a line: ATG_XTT_Cytotoxicity_XSP1: Cytotoxicity Assessment in the Attagene TRANS-FACTORIAL Multi-Species (XSP1) HepG2 Assay (AID 2283810). The procedure, abridged:
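XTT viability readout taken at 24 hours post-dosing in HepG2 liver cells co-treated with 3 nM 6-alpha-fluorotestosterone. Signal loss relative to DMSO controls reflects cytotoxicity.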

A short description of experiment [11]: ATG_M_06_XSP2: Attagene TRANS-FACTORIAL Multi-Species (XSP2) HepG2 Assay for M06 Transcription Factor (Internal Marker) (AID 2283811).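 Note: hits are increases in signal above the DMSO baseline.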 The gist of the method:
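HepG2, multiplexed reporter transfection; 24 h dosing; AR stimulated with 3 nM 6-alpha-fluorotestosterone + 1.5 nM norgestrel; RNA → RT-PCR → 6-FAM primer extension → HpaI → CE. Positive direction vs DMSO.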

For experiment [12], the target named is Estrogen receptor beta (Homo sapiens) (UniProt Q92731). The experiment is described as follows: ATG_hERb_XSP2: Attagene TRANS-FACTORIAL Multi-Species (XSP2) HepG2 Assay for human Estrogen Receptor (ERb) (AID 2283813).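 Note: actives raise reporter mRNA above DMSO so AC50 reflects agonist induction.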 The procedure, abridged:
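HepG2 cells transiently transfected with GAL4-UAS reporter units and chimeric human ERb-Gal4, 24 h exposure. Reporter mRNA quantified by RT-PCR with FAM labelling, HpaI digestion and capillary electrophoresis; gain of signal versus DMSO.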

Experiment [13] concerns the target zebrafish Estrogen Receptor (ER1), esr1 (gene 259252) (UniProt P57717). As to the kind of experiment: ATG_zfER1_XSP2: Attagene TRANS-FACTORIAL Multi-Species (XSP2) HepG2 Assay for zebrafish Estrogen Receptor (ER1) (AID 2283816). The gist of the method: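 HepG2 cells transiently transfected with a GAL4-UAS reporter and a chimeric zebrafish ER1-Gal4 construct, dosed 24 h. Reporter mRNA quantified by RT-PCR, labelling, HpaI digestion and capillary electrophoresis, relative to DMSO.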

The target of experiment [14] is chicken Estrogen Receptor (ERa), ESR1 (gene 396099) (UniProt P06212). As to the kind of experiment: ATG_chERa_XSP2: Attagene TRANS-FACTORIAL Multi-Species (XSP2) HepG2 Assay for chicken Estrogen Receptor (ERa) (AID 2283817).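 Note: actives raise reporter signal above DMSO so AC50 reflects ER activation.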 The gist of the method:
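Transient MRTU transfection of HepG2 → 24 h chemical dosing → TriZol RNA, oligo(dT) RT → PCR, 6-FAM primer extension, HpaI digest → CE quantitation of chicken ERa-Gal4-driven reporter mRNA. Positive direction vs DMSO.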

Experiment [15] has as its system zebrafish Estrogen Receptor (ER2a), gene 317734. As to the kind of experiment: ATG_zfER2a_XSP2: Attagene TRANS-FACTORIAL Multi-Species (XSP2) HepG2 Assay for zebrafish Estrogen Receptor (ER2a) (AID 2283818).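 Note: hits raise reporter mRNA so AC50 reflects activation of zebrafish ER2a.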 The procedure, abridged:
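HepG2 cells transiently transfected with GAL4-UAS reporter units and chimeric zebrafish ER2a-Gal4, exposed 24 h; medium contains 3 nM 6-alpha-fluorotestosterone and 1.5 nM norgestrel. Reporter mRNA quantified by RT-PCR, HpaI digestion, capillary electrophoresis; gain versus DMSO.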

The nature of experiment [16]: ATG_M_32_XSP1: Attagene TRANS-FACTORIAL Multi-Species (XSP1) HepG2 Assay for M32 Transcription Factor (Internal Marker) (AID 2283799). The gist of the method:
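HepG2 cells transiently transfected with multi-species TRANS reporter units, dosed 24 h with 3 nM 6-alpha-fluorotestosterone present. Internal-marker reporter mRNA quantified by RT-PCR and capillary electrophoresis; positive-direction fit versus DMSO.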

The target in experiment [17] is zebrafish Thyroid Hormone Receptor alpha (TRa), thraa (gene 30670) (UniProt Q98867). As to the kind of experiment: ATG_zfTRa_XSP1: Attagene TRANS-FACTORIAL Multi-Species (XSP1) HepG2 Assay for zebrafish Thyroid Hormone Receptor alpha (TRa) (AID 2283807). The procedure, abridged:
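HepG2 cells transiently transfected with GAL4-UAS reporter units including a zebrafish TRa–Gal4 chimera, dosed 24 h with 3 nM 6-alpha-fluorotestosterone present. Reporter mRNA quantified by RT-PCR and capillary electrophoresis; gain versus DMSO.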

Experiment [18] is described as follows: ATG_M_19_XSP1: Attagene TRANS-FACTORIAL Multi-Species (XSP1) HepG2 Assay for M19 Transcription Factor (Internal Marker) (AID 2283798). The procedure, abridged:
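HepG2 cells transiently transfected with multiplexed GAL4-UAS reporter units, dosed 24 h with 3 nM 6-alpha-fluorotestosterone present for partial AR stimulation. Reporter mRNA measured by RT-PCR with capillary electrophoresis; gain-of-signal fitted relative to DMSO.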

In experiment [19] the target is GAL4 Transcription Factor (Internal Marker), GAL4 (gene 855828) (UniProt P04386). The experiment is described as follows: ATG_GAL4_XSP2: Attagene TRANS-FACTORIAL Multi-Species (XSP2) HepG2 Assay for GAL4 Transcription Factor (Internal Marker) (AID 2283814).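 Note: GAL4 reporter mRNA background control in MRTU transfected cells not a receptor target.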 The gist of the method:
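HepG2 cells transiently transfected with GAL4-UAS reporter units, stimulated with 3 nM 6-alpha-fluorotestosterone plus 1.5 nM norgestrel, dosed 24 h. Reporter mRNA by RT-PCR/capillary electrophoresis; gain-of-signal fit versus DMSO, background control.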

Several values for one entry are separate records, joined by “and”; a condition that tells them apart may be missing. Identical values can stand only once. Records with an inconclusive call do not appear. Activity calls are given as the source filed them. Rule for the calls: active = hit-call score of the fitted dose curve at least 0.9, where 1 is the maximum; inconclusive = response in the unintended direction; inactive = score below 0.9.

Chain of Peroxisome proliferator-activated receptor gamma (Homo sapiens) (P37231 whole entry, looked up, the tested form may be a part): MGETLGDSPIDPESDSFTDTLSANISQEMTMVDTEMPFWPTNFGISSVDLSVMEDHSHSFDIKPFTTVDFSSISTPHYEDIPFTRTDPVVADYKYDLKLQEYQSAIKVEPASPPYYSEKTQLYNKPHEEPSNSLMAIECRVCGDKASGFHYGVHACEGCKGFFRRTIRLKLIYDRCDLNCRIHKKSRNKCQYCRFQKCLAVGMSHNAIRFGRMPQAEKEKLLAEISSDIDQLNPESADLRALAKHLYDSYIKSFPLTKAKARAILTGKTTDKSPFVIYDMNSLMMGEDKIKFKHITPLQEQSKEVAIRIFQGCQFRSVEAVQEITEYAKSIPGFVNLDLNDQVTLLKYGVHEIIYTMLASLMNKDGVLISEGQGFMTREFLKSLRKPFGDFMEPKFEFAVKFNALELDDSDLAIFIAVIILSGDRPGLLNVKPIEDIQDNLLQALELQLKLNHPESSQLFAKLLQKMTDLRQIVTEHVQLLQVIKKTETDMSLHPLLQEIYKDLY
Chain of human Thyroid hormone Receptor alpha (TRa), THRA (gene 7067) (P10827 whole entry, looked up, the tested form may be a part): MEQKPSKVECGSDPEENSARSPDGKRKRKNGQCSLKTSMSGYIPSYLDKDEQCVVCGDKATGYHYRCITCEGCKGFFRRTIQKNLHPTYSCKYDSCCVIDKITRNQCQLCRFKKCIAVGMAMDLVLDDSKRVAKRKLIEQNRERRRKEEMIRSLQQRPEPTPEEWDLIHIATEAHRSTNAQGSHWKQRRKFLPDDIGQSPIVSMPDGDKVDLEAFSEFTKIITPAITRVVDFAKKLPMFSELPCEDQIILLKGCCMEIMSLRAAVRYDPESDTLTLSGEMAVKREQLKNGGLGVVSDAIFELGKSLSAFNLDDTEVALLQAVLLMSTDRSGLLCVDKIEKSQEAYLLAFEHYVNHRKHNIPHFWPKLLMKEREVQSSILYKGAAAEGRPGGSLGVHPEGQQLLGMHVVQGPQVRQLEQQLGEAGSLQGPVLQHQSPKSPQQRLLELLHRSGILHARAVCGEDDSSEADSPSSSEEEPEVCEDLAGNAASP
Chain of zebrafish Thyroid Hormone Receptor beta (TRb), thrb (gene 30607) (Q9PVE4 whole entry, looked up, the tested form may be a part): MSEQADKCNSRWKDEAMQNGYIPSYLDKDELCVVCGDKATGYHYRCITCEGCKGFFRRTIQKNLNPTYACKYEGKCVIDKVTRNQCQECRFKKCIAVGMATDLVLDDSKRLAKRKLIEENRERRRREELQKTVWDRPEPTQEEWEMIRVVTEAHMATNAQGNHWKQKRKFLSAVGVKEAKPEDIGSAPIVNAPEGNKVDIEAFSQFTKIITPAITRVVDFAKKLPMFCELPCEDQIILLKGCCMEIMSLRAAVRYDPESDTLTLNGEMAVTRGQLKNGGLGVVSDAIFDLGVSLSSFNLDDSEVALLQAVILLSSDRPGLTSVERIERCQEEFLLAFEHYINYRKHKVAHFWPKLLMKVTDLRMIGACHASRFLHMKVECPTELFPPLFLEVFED
Chain of mouse Peroxisome Proliferator-activated Receptor gamma (PPARg), Pparg (gene 19016) (P37238 whole entry, looked up, the tested form may be a part): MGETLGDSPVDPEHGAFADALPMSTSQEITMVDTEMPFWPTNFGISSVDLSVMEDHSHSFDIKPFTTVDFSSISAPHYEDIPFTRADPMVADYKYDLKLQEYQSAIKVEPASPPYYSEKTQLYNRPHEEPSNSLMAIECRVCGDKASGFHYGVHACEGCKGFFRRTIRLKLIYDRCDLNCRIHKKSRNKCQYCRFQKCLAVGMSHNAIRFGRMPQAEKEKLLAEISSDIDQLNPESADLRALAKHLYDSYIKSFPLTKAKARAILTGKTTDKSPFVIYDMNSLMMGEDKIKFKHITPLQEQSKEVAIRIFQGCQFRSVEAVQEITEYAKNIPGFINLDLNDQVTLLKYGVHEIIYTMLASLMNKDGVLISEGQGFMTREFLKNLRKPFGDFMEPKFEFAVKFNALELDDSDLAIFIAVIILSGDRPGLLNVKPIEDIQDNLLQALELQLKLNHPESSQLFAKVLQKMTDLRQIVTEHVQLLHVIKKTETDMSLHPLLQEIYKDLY
Chain of zebrafish Estrogen Receptor (ER1), esr1 (gene 259252) (P57717 whole entry, looked up, the tested form may be a part): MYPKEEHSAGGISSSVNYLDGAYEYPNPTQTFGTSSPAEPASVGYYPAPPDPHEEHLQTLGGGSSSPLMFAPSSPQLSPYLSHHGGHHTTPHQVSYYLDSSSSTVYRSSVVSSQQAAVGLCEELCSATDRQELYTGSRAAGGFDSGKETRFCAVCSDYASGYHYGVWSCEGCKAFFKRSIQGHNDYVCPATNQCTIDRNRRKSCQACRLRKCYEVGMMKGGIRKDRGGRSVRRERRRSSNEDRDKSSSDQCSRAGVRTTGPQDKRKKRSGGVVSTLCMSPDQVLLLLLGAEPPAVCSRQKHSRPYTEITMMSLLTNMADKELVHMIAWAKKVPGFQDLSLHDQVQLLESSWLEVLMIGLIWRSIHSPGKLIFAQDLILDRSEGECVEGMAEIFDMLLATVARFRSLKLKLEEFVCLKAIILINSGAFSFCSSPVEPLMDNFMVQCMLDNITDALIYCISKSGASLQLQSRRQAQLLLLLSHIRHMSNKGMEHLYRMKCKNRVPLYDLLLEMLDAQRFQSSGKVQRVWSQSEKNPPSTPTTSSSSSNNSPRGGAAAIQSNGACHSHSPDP
Chain of Estrogen receptor beta (Homo sapiens) (Q92731 whole entry, looked up, the tested form may be a part): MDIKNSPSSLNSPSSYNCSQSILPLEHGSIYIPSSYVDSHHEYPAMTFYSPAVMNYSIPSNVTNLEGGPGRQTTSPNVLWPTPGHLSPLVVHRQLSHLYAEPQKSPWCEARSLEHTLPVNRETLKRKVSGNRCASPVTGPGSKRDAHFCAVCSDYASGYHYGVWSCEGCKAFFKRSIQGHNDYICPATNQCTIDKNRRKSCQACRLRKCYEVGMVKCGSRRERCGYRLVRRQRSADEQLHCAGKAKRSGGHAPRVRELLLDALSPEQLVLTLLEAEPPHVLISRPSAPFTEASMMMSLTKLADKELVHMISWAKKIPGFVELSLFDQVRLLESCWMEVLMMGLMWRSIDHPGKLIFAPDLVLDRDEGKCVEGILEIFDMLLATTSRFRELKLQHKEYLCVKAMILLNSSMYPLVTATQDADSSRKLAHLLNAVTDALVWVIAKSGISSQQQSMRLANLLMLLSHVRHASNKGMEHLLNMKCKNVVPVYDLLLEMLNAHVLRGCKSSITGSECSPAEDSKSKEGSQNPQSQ
Chain of Nuclear receptor subfamily 1 group I member 2 (Mus musculus) (O54915 whole entry, looked up, the tested form may be a part): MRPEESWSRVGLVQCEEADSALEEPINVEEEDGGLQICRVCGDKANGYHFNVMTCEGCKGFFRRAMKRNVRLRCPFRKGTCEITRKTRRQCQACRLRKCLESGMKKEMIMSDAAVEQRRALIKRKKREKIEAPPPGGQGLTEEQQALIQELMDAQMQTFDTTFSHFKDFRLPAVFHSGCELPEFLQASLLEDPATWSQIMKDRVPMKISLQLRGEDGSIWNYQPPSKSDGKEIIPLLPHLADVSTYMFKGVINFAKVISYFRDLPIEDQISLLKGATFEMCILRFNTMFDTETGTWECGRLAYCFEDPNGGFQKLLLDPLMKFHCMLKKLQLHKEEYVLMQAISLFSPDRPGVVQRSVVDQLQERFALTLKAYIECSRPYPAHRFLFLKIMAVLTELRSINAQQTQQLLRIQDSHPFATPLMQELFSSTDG
Chain of chicken Estrogen Receptor (ERa), ESR1 (gene 396099) (P06212 whole entry, looked up, the tested form may be a part): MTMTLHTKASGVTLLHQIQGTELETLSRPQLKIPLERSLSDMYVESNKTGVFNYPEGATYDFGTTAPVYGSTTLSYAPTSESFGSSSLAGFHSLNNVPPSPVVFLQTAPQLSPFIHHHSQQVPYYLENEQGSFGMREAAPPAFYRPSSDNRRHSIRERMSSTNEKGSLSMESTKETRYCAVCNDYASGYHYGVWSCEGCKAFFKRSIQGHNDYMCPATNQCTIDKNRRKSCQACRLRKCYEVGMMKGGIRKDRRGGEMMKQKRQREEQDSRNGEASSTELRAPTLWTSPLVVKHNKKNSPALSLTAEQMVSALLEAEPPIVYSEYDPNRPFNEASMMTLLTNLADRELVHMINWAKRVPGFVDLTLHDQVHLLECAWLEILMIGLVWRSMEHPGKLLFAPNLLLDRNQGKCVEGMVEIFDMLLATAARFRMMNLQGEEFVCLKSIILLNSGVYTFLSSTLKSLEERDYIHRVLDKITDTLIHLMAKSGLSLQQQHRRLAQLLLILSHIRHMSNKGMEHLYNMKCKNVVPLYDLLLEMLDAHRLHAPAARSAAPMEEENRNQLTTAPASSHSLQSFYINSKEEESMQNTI
Chain of zebrafish Thyroid Hormone Receptor alpha (TRa), thraa (gene 30670) (Q98867 whole entry, looked up, the tested form may be a part): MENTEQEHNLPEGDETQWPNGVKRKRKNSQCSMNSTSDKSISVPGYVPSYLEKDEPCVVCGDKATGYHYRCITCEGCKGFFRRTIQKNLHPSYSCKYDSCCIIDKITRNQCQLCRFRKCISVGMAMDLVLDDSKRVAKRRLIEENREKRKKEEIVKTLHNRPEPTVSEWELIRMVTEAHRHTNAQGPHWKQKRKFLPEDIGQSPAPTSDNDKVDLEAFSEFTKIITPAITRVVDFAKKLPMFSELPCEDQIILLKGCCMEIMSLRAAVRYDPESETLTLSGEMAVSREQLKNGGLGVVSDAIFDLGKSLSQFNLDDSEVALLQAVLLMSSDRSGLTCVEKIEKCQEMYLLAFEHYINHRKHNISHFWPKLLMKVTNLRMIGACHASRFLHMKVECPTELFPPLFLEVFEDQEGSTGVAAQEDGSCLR
Chain of human Thyroid hormone Receptor beta (TRb), THRB (gene 7068) (P10828 whole entry, looked up, the tested form may be a part): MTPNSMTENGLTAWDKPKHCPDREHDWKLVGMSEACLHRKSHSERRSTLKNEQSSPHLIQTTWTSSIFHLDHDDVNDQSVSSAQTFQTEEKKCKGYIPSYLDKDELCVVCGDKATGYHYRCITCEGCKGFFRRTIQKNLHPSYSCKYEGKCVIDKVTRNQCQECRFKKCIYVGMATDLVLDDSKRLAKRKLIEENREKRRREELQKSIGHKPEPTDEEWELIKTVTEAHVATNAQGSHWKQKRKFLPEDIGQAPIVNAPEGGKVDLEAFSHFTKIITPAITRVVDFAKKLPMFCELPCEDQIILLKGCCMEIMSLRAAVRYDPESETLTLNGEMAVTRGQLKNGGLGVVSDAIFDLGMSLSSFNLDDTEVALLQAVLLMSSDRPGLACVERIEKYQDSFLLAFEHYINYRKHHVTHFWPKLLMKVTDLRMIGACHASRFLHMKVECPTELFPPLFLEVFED

Take `CCN(CC)C(=O)C(C)Oc1cccc2ccccc12` (stereo not given): the AC50 in experiment [1] was 48.4 µM (active); in experiment [3] it was 20.7 µM (active); in experiment [4], 1.27 µM (active); in [14], 7.35 µM (active). The compound was classed as inactive in [2], in experiment [5], in experiment [6], in [7], in experiment [8] and in [9]. Also, the outcome in experiment [10], in experiment [11], in [12], in [13] and in experiment [15] was inactive.
As for `COP(=S)(OC)Oc1ccc([N+](=O)[O-])c(C)c1`, the result in [16], in experiment [2], in experiment [6], in experiment [7], in experiment [17] and in experiment [8] was inactive. The result in experiment [9], in experiment [10], in [11] and in [13] was inactive. Further, the AC50 was 64.4 µM (active) in [1]; 100 µM (active) in [3]; 27.4 µM (active) in experiment [4]; 47.5 µM (active) in experiment [12]; 38.3 µM (active) in experiment [14]; 44.9 µM (active) in experiment [15].
Regarding `Cc1c(COC(=O)[C@@H]2[C@H](/C=C(\Cl)C(F)(F)F)C2(C)C)cccc1-c1ccccc1`, the result in [18], in [16], in experiment [1], in [7], in experiment [17] and in experiment [12] was inactive. Further, the call in experiment [19], in experiment [13] and in experiment [15] was inactive. Moreover, the AC50 in experiment [3] is 42.5 µM (active); in experiment [4], 2.23 µM (active); in experiment [14] it was 30.5 µM (active).
As for `N#Cc1c[nH]cc1-c1cccc2c1OC(F)(F)O2`, the outcome in [11] was inactive. Further, the AC50 in experiment [13] was 25.9 µM (active); in experiment [14], 1.68 µM (active) and 2.04 µM (active); in [15] it was 25.8 µM (active) and 2.71 µM (active).
Consider `CSC(=O)c1c(C(F)F)nc(C(F)(F)F)c(C(=O)SC)c1CC(C)C`, for which the compound was classed as inactive in experiment [18], in experiment [16], in experiment [2], in experiment [6], in experiment [9] and in [10]. Besides, the result in [19], in experiment [13], in experiment [14] and in [15] was inactive. Moreover, the figures for the concentration at half-maximal activity (AC50) in experiment [1], in experiment [3] and in [4] were 7.26 µM (active), 3.94 µM (active) and 0.139 µM (active), respectively.
